Experimental findings from PubChem BioAssay (NCATS) are described below.

Where “and” joins values, the source holds several entries; their conditions need not be identical. Identical values can stand only once. Inconclusive results are not listed. Some compounds were tested as several samples or in several runs, with calls that do not always agree. Calls of active or inactive are those of the source. The call rests on the fitted dose curve; in most records, active means well fitted inhibition curve with a large enough effect; inconclusive means small, poorly fitted or top-dose-only effect; inactive means flat fitted curve, though single readings scatter.
On the % scale 0 is the no-effect control and ±100 the full control effect.

A short description of one assay: Drug repurposing screens with cells derived from glioblastoma tumor samples (AID 1345199). Further: nearly all actives have a fitted effect of over 40% in size. Conditions: GBM patient neurospheres viability, ATP luminescence, 48 h; at 45.9 µM (top of the series); tumour line B. The essentials:
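Primary testing used CD133+ neurospheres from four GBM patients, seven concentrations, 48 h exposure and ATP-based viability; confirmation added three slower-growing patient lines.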
For the molecule `CC[C@H]1OC(=O)[C@H](C)[C@@H](O[C@H]2C[C@@](C)(OC)[C@@H](O)[C@H](C)O2)[C@H](C)[C@@H](O[C@@H]2O[C@H](C)C[C@H](N(C)C)[C@H]2O)[C@](C)(O)C[C@@H](C)C(=O)[C@H](C)[C@@H](O)[C@]1(C)O`, the activity, negative = cell killing is -22.6% (inactive) and -12% (inactive).

With `C[S+](CC[C@H](N)C(=O)O)C[C@H]1O[C@@H](n2cnc3c(N)ncnc32)[C@H](O)[C@@H]1O` (some centres undefined), the activity, negative = cell killing is 4.03% (inactive) and -13.3% (inactive).

For the molecule `O=C(O)/C=C/C(O)c1ccc(Cl)cc1` (centres undefined), the activity, negative = cell killing was 1.63% (inactive).

Regarding `C=CCN1C(=O)C(CC(C)C)NC1=S` (centres undefined), the activity, negative = cell killing was -28.5% (inactive) and -13.5% (inactive).

With `COc1cc(/C=C/C(=O)CC(=O)/C=C/c2ccc(O)c(OC)c2)ccc1O`, the activity, negative = cell killing is -25.8% (inactive).

The same assay, now with this note: GBM patient neurospheres viability, ATP luminescence, 48 h; at 45.9 µM (top of the series); tumour line D.
On to `C[N+](C)(C)CCOP(=O)(O)OP(=O)([O-])OC[C@H]1O[C@@H](n2ccc(N)nc2=O)[C@H](O)[C@@H]1O`, for which the activity, negative = cell killing was -2.69% (inactive) and -5.13% (inactive).

Take `CCCCC[C@H](O)/C=C/[C@@H]1[C@@H](C/C=C\CCCC(=O)O)[C@@H](O)C[C@H]1O`: the activity, negative = cell killing is -6.45% (inactive).

`CC(C)Cc1ccc([C@H](C)C(=O)O)cc1`: the activity, negative = cell killing is 0.88% (inactive).

With `CO/N=C(\C(=O)N[C@@H]1C(=O)N2C(C(=O)O)=C(COC(C)=O)CS[C@H]12)c1csc(N)n1` (stereo in doubt), the activity, negative = cell killing is 9.74% (inactive).

For the molecule `O=C(O)COc1ccc(C(=O)c2cccs2)c(Cl)c1Cl`, the activity, negative = cell killing was -10.2% (inactive) and 1.54% (inactive).

For the molecule `C=CC(N)CCC(=O)O` (centres undefined), the activity, negative = cell killing is -18.8% (inactive).

With `CCCCCC[C@@H](O)C/C=C\CCCCCCCC(=O)O`, the activity, negative = cell killing is -4.78% (inactive) and -10.9% (inactive).

For the molecule `C=C(Nc1ccc(OCC)cc1)Nc1ccc(OCC)cc1`, the activity, negative = cell killing was -18.8% (inactive).

Turning to `CC[C@H]1OC(=O)[C@H](C)C(=O)[C@H](C)[C@@H](O[C@@H]2O[C@H](C)C[C@H](N(C)C)[C@H]2O)[C@](C)(OC)C[C@@H](C)C(=O)[C@H](C)[C@H]2N(CCCCn3cnc(-c4cccnc4)c3)C(=O)O[C@]12C`, the activity, negative = cell killing is 5.49% (inactive).

Take `CN1[C@@H](CC(=O)c2ccccc2)CCC[C@H]1C[C@H](O)c1ccccc1`: the activity, negative = cell killing is -23.7% (inactive).

In the case of `CC1(C)C[C@@H]1C(=O)N/C(=C\CCCCSC[C@H](N)C(=O)O)C(=O)O`, the activity, negative = cell killing is 1.02% (inactive) and -4.66% (inactive).

Turning to `O=C(O)[C@H](O)[C@@H](O)[C@H](O)[C@H](O)CO`, the activity, negative = cell killing is -11.3% (inactive) and 8.58% (inactive).

As for `CC[C@H]1OC(=O)[C@H](C)[C@@H](O[C@H]2C[C@@](C)(OC)[C@@H](O)[C@H](C)O2)[C@H](C)[C@@H](O[C@@H]2O[C@H](C)C[C@H](N(C)C)[C@H]2O)[C@](C)(O)C[C@@H](C)C(=O)[C@H](C)[C@@H](O)[C@]1(C)O`, the activity, negative = cell killing was -9.85% (inactive) and -27.5% (inactive).

Regarding `C[S+](CC[C@H](N)C(=O)O)C[C@H]1O[C@@H](n2cnc3c(N)ncnc32)[C@H](O)[C@@H]1O` (some centres undefined), the activity, negative = cell killing is -4.97% (inactive) and -8.65% (inactive).

For `O=C(O)/C=C/C(O)c1ccc(Cl)cc1` (centres undefined), the activity, negative = cell killing is 7.64% (inactive).

For the molecule `C=CCN1C(=O)C(CC(C)C)NC1=S` (centres undefined), the activity, negative = cell killing was -8.69% (inactive) and -21.9% (inactive).

Take `COc1cc(/C=C/C(=O)CC(=O)/C=C/c2ccc(O)c(OC)c2)ccc1O`: the activity, negative = cell killing was -25.7% (inactive).

Still in this assay, the particulars now being: GBM patient neurospheres viability, ATP luminescence, 48 h; at 46 µM (top of the series); tumour line A.
For the molecule `C[N+](C)(C)CCOP(=O)(O)OP(=O)([O-])OC[C@H]1O[C@@H](n2ccc(N)nc2=O)[C@H](O)[C@@H]1O`, the activity, negative = cell killing is -13.9% (inactive).

For the molecule `CCCCC[C@H](O)/C=C/[C@@H]1[C@@H](C/C=C\CCCC(=O)O)[C@@H](O)C[C@H]1O`, the activity, negative = cell killing was -9.88% (inactive).

On to `CC(C)Cc1ccc([C@H](C)C(=O)O)cc1`, for which the activity, negative = cell killing was -14% (inactive).

For the molecule `CO/N=C(\C(=O)N[C@@H]1C(=O)N2C(C(=O)O)=C(COC(C)=O)CS[C@H]12)c1csc(N)n1` (stereo in doubt), the activity, negative = cell killing is -20.5% (inactive).

As for `O=C(O)COc1ccc(C(=O)c2cccs2)c(Cl)c1Cl`, the activity, negative = cell killing was -22.1% (inactive) and -29.6% (inactive).

Take `C=CC(N)CCC(=O)O` (centres undefined): the activity, negative = cell killing was -11.6% (inactive).

With `CCCCCC[C@@H](O)C/C=C\CCCCCCCC(=O)O`, the activity, negative = cell killing is -28% (inactive).

`CC[C@H]1OC(=O)[C@H](C)C(=O)[C@H](C)[C@@H](O[C@@H]2O[C@H](C)C[C@H](N(C)C)[C@H]2O)[C@](C)(OC)C[C@@H](C)C(=O)[C@H](C)[C@H]2N(CCCCn3cnc(-c4cccnc4)c3)C(=O)O[C@]12C`: the activity, negative = cell killing was -23.7% (inactive).

As to `CC1(C)C[C@@H]1C(=O)N/C(=C\CCCCSC[C@H](N)C(=O)O)C(=O)O`, the activity, negative = cell killing was -10.2% (inactive) and -10.8% (inactive).

As to `O=C(O)[C@H](O)[C@@H](O)[C@H](O)[C@H](O)CO`, the activity, negative = cell killing is -25.5% (inactive) and -7.46% (inactive).

As to `O=C(O)/C=C/C(O)c1ccc(Cl)cc1` (centres undefined), the activity, negative = cell killing was -31.6% (inactive).

In the case of `C=CCN1C(=O)C(CC(C)C)NC1=S` (centres undefined), the activity, negative = cell killing was -6.38% (inactive) and -35.5% (inactive).
